Laboratory results taken from PubChem BioAssay (NCI).
The panel holds about 79,000 compounds, 15% with a hit somewhere; the sample as a whole holds those more often. Active and inactive are the calls of the source. Cut-off read from the data, not from the text of the source: active = growth inhibition above about 70%; inactive = the rest.

How the values were obtained:
[1] = NCI Yeast Anticancer Drug Screen. Data for the rad50 strain (AID 155);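 note: 0% = growth of vehicle-only cultures of the same strain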; details: S. cerevisiae rad50 strain growth inhibition; at 50.0 µM; active compounds read high
In short: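 Vehicle-treated cultures provide the reference for the growth inhibition reported for compound-exposed, repair-deficient yeast.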

[2] = NCI Yeast Anticancer Drug Screen. Data for the mec2-1 strain (AID 157); details: S. cerevisiae mec2-1 strain, at 50.0 µM, active compounds read high
In short: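 Using mec2-1 yeast: add compound, measure growth, express inhibition versus vehicle-treated cultures.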

[3] = NCI Yeast Anticancer Drug Screen. Data for the sgs1 mgt1 strain (AID 161);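 note: 0% = growth of cultures given vehicle only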; details: S. cerevisiae sgs1 mgt1 strain, at 50.0 µM, active compounds read high
In short: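 This yeast growth screen uses a strain with defined DNA-repair lesions; compound-treated growth is compared with vehicle-treated growth.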

[4] = NCI Yeast Anticancer Drug Screen. Data for the cln2 rad14 strain (AID 165);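 note: 0% = growth equal to vehicle treated cultures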; details: S. cerevisiae cln2 rad14 strain, at 50.0 µM, active compounds read high
In short: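 Yeast strain cln2 rad14, bearing defects in cell cycle control and DNA repair, serves as the test system; values reflect growth inhibition compared with vehicle.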

[5] = NCI Yeast Anticancer Drug Screen. Data for the bub3 strain (AID 167); details: S. cerevisiae bub3 mutant strain, at 50.0 µM, active compounds read high
In short: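 Mutant yeast screening strain plus compound; vehicle-treated cultures serve as the 0% inhibition reference.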

[6] = NCI Yeast Anticancer Drug Screen. Data for the mlh1 rad18 strain (AID 175); details: S. cerevisiae mlh1 rad18 strain growth inhibition; at 50.0 µM; active compounds read high
In short: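 Steps: expose repair-defective yeast to compound; measure growth; express inhibition against vehicle-treated controls.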

Measured: growth inhibition

C=CC1(C)CCC2C(=CCC3C2(C)CC(O)C(O)C3(C)COC2OC(C(=O)O)C(O)C(O)C2O)C1 (centres undefined) (tested in a mixture with another compound)
inactive: [1] 16.1% | [2] -3.55% | [3] -6.9% | [4] 18.3% | [5] 4.95% | [6] -67.3%

Cc1ccc([N+](=O)[O-])cc1NC(=O)NCCO
inactive: [1] 1.15% | [2] 1.6% | [3] -6.3% | [4] -71% | [5] 1% | [6] -1.75%

CCCCCCCCCCCCCCCCSc1ccc2ccccc2c1
inactive: [1] 37.9% | [2] -13.8% | [3] 41.3% | [4] -7.5% | [5] -3.45% | [6] 0.2%

CN(C)CCNC(=O)Cn1cc([N+](=O)[O-])c(=O)c2ccccc21
inactive: [1] -12.9% | [2] -13.1% | [3] -8.8% | [4] 18.9% | [5] -7.2% | [6] -31.1%

N#CC1(C#N)CC1(C#N)C#N
inactive: [1] 7.9% | [2] 16.4% | [3] -1.75% | [4] 27.1% | [5] 12.7% | [6] 15.2%

CCCCOC(=O)CC1CCCCC1
inactive: [1] -15.3% | [2] -8.95% | [3] -30.8% | [4] -6.1% | [5] -5.6% | [6] -10.2%

CC(C)CCOC(=O)c1ccccc1Cl
inactive: [1] 17.7% | [2] 18.5% | [3] 11.1% | [4] 12.4% | [5] 0.15% | [6] -14.6%

COC1CCC2C(C1)C(C1CCCCC1)C1CCCCC1C2C1CCCCC1 (centres undefined)
inactive: [1] -1.1% | [2] 8.05% | [3] -14.6% | [4] -7.25% | [5] -0.9% | [6] -7.65%

O=C1O[C@@H](c2ccc3c(c2)OCO3)C2C(=O)O[C@@H](c3ccc4c(c3)OCO4)C12 (some centres undefined)
inactive: [1] 13.5% | [2] 8.95% | [3] -8.15% | [4] 19.4% | [5] 2.6% | [6] 21.7%

CC(C)(C)C(=O)C(C(=O)c1ccccc1)C(=O)C(C)(C)C
inactive: [1] -4.65% | [2] -16.4% | [3] 19.9% | [4] 6.85% | [5] 9.8% | [6] -30.2%

N/N=C/c1cccn1-c1ccccc1Cl
inactive: [1] 33.8% | [2] 15.3% | [3] 26.9% | [4] 0.35% | [5] 28.2% | [6] 14.8%

COc1ccc(/C=N/N2CCN(/N=C/c3ccc(OC)cc3)CC2)cc1
inactive: [1] 9.85% | [2] 9.7% | [3] 9.2% | [4] -6.1% | [5] 5.1% | [6] -5.35%

Cc1ccc2nc3c(C)c(Cl)c(=O)cc-3sc2c1
inactive: [1] 7% | [2] 19.4% | [3] 7.4% | [4] -0.1% | [5] -2.4% | [6] 36.5%

C=C1C(=O)O[C@@H]2C(=O)[C@@H](C)[C@@H]3C=CC(=O)[C@@]3(C)[C@@H](OC(=O)/C(C)=C\C)[C@H]12
inactive: [1] -2.4% | [2] -14.3% | [3] 8.8% | [4] 10.7% | [5] 7.4% | [6] 27.1%

O=C1c2cccc3cc([N+](=O)[O-])cc(c23)C(=O)N1C(Cc1ccccc1)c1ccccc1 (centres undefined)
inactive: [1] 4.1% | [2] -6.05% | [3] 16.4% | [4] 15.1% | [5] 10.6% | [6] 19.1%

OCC(O)C(O)C(O)C(SCc1ccccc1)SCc1ccccc1 (centres undefined)
inactive: [1] 3.9% | [2] -7.85% | [3] -20.4% | [4] -4.8% | [5] -6.2% | [6] -12.6%

O=[N+]([O-])c1ccc(Br)cc1
inactive: [1] -6.5% | [2] -14.2% | [3] 17.7% | [4] 16.2% | [5] -2.3% | [6] 19.2%

C#CCNC(=O)ON1C(=O)CCC1=O
inactive: [1] -5.25% | [2] -8.4% | [3] -25.7% | [4] -12.4% | [5] -16.9% | [6] -28.9%

S=C(Nc1ccc(Cl)cc1)Nc1ccc(Cc2ccc(NC(=S)Nc3ccc(Cl)cc3)cc2)cc1
inactive: [1] 53.9% | [2] 36.2% | [3] 49.6% | [4] 59.4% | [5] 53.6% | [6] 20.4%

O=C(O)[Si](c1ccccc1)(c1ccccc1)c1ccccc1
inactive: [1] 43.7% | [2] 25.9% | [3] 39.6% | [4] 4.8% | [5] 20.1% | [6] 48.1%

COc1cccc(/C=C(\NC(C)=O)c2nc3ccc(Cl)cc3[nH]2)c1
inactive: [1] 1.8% | [2] -1.35% | [3] 8.75% | [4] 2.15% | [5] -3.85% | [6] 8.1%

CC(=O)Nc1ccc(N=Nc2c(C)nn(C(=N)N)c2C)cc1
inactive: [1] -5.45% | [2] -8.55% | [3] 0.45% | [4] 0.6% | [5] -4.2% | [6] 9%

COc1ccc(C(=O)N/N=C/c2ccccc2)cc1
inactive: [1] 8.3% | [2] -10.8% | [3] -7.7% | [4] 6.85% | [5] 2.6% | [6] -18.1%

CNC1C(CO)OC(n2cnc3c(N)ncnc32)C1O (centres undefined)
inactive: [1] 1.85% | [2] -9.55% | [3] 3.75% | [4] -60.8% | [5] 2.75% | [6] -13.2%

OC(CBr)(c1ccccc1)c1ccccc1
inactive: [1] 13.5% | [2] 23.4% | [3] 19.9% | [4] 31.3% | [5] 7% | [6] 24.1%

Cn1nnc2c(C(N)=S)ncn2c1=O
inactive: [1] 30.1% | [2] 11% | [3] 10.7% | [4] 19.6% | [5] 17.9% | [6] 22%

C=C(C)C(=O)Oc1ccccc1-c1ccccc1
inactive: [1] 2.55% | [2] -10.2% | [3] -5.5% | [4] 15.6% | [5] 2.65% | [6] -26.5%

CCCCCCCC#CC1(CCCC)Sc2ccccc2N1C (centres undefined)
inactive: [1] 15.3% | [2] 6.15% | [3] 0.75% | [4] 8.05% | [5] 6.35% | [6] 19.8%

O=C1NC(N(Cc2ccccc2)Cc2ccccc2)=NC1(c1ccccc1)c1ccccc1
inactive: [1] 16.2% | [2] 2.85% | [3] 23.2% | [4] 7.45% | [5] 5.9% | [6] 20.6%

CCCCCCCCCCCCC(O)C(=O)O (centres undefined)
inactive: [1] 12.3% | [2] -17.9% | [3] 10.2% | [4] 12.8% | [5] 35.7% | [6] -39.7%

CCN(CC)CCCC(C)NCc1ccnc2cc(Cl)ccc12 (centres undefined)
inactive: [1] -3.35% | [2] -8.05% | [3] 5.95% | [4] -21.4% | [5] 1.65% | [6] 25.4%

CC1(C)N=C(N)N=C(N)N1c1ccc(CCCCc2ccccc2)cc1
active: [1] 99.6% | [2] 99.7% | [3] 99.8% | [4] 99.3%
inactive: [5] 50% | [6] 46.1%

Cc1ccc(-c2nnc(CCCCCCCCc3nnc(-c4ccc(C)cc4O)n3N)n2N)c(O)c1
inactive: [1] 9.2% | [2] -21.9% | [3] 3.75% | [4] 7.5% | [5] 1.75% | [6] 0.5%

CN(C)NC(=O)Oc1ccc(Cl)cc1
inactive: [1] -0.25% | [2] -0.35% | [3] -11.4% | [4] -4.55% | [5] -33.3% | [6] 2.75%

Nc1nc2c(ncn2C2C=CC(CO)C2)c(=O)[nH]1 (centres undefined)
inactive: [1] 7.6% | [2] 12.5% | [3] 3.9% | [4] 10.4% | [5] -2.1% | [6] 4.25%

CC(=O)NC1CCC2CCCCC2C1 (centres undefined)
inactive: [1] 15.7% | [2] -3.15% | [3] -8.75% | [4] -61% | [5] 32.1% | [6] -17.9%

CCCCCCCCn1nnnc1C(F)(F)F
inactive: [1] -3.1% | [2] 8.45% | [3] 6.75% | [4] -15.1% | [5] 1.45% | [6] -0.45%

COc1cc(OC)c(NC(=O)/C=C/c2ccccc2)cc1Cl
inactive: [1] -3.45% | [2] -75.7% | [3] 7.85% | [4] -21.4% | [5] 11.2% | [6] 21%

CC(=O)CC(=O)Nc1ccc(Cl)cc1
inactive: [1] -2.75% | [2] -27.9% | [3] 12.2% | [4] 3.85% | [5] -5.55% | [6] 8.45%
